# Only a selection was taken, and hits are over-represented in it overall.
# Vaccinia pol inh: inhibitors of vaccinia virus processive DNA synthesis (E9 polymerase); normalized absorbance, % (concentration not given with the values); actives 0.94% (n = 46,000); AID 493162; in vitro processive DNA synthesis, absorbance read-out; hits give low values; in the data active = normalized absorbance mostly below about 85%, no sharp cut-off; inactive = mostly above about 86%
# The depositor's hits bear a star; ! = not active in a repeat.
SMILES,Vaccinia pol inh
CCc1ccc(N2Cc3ccccc3C2=N)cc1,99.0
COc1cc2c(cc1O)C(C)=NC(C)(C)C2,93.2
O=C1CC(c2cccc(O)c2)Nc2ccc3ccccc3c21 (configuration not stated),61.9*
COc1ccc2c(OC)ccc3c2c1C=CC3=O,56.2*
O=C(Cc1ccc(F)cc1)Oc1ccccc1F,101.7
Nc1ccc2nc(CCC(=O)O)[nH]c2c1,101.2
CN(Cc1ccccc1)C(=O)CNc1ccc(Br)cc1,102.2
COc1cccc(/C=C/C(=O)OCC(=O)NC2CCCCC2)c1,111.5
O=C(Nc1cccc(Cl)c1)n1ncc2cc(Cl)ccc21,84.8
NC(=O)CCN1CCn2c1nc1ccccc12,100.3
O=C(O)c1ccc(C2Nc3ccccc3C3C=CCC32)cc1 (configuration not stated),10.5*
O=C1CC(N2C(=O)C3CC=CCC3C2=O)C2COC1O2 (configuration not stated),101.4
CC(C)N1CCN(C(=O)c2ccco2)CC1,104.7
O=C(COc1ncnc2ccccc12)N1CCCC1,103.7
Cc1ccc(C)n1-c1cccc(C(F)(F)F)c1,99.4
N#Cc1ccc(CSc2cccc3cccnc23)cc1,94.3
Cc1ccc(-n2c(=O)c3c(c4cc(C)ccc4n3C)n(CC(N)=O)c2=O)cc1,93.2
c1ccc(-c2nc(NCc3cccnc3)c3ccccc3n2)cc1,101.5
COc1ccc2c(c1)-c1ccccc1S(=O)(=O)N2C,95.7
Cc1cc(C=C2C(=O)OC(C)(C)OC2=O)c(C)n1-c1ccc(I)cc1,100.1
COc1ccc2c(c1)C(=NN)c1cc(OC)ccc1-2,67.6*
O=C1N/C(=N\O)S/C1=C/c1ccc(O)cc1,84.2*
Nc1ccccc1-c1nnc(-c2ccc(-c3ccccc3)cc2)o1,65.9*
COc1ccc2nc(N(CCN(C)C)C(=O)c3cccs3)sc2c1,94.7
COc1ccc(C2=NS(=O)(=O)N(C)C(C(=O)N3CCC(C)CC3)=C2)cc1OC,103.6
SMILES,Vaccinia pol inh
O=P(O)(CN1CCOCC1)C1Cc2ccccc2C1,81.9
CN(C)c1nn(C(=S)Nc2ccccc2)cc1-c1ccccc1,127.1
CCOc1cccc2sc(NC(=O)CC)nc12,87.3*
Cc1cc(C)n(C2=NCCN2S(=O)(=O)c2cc(C(F)(F)F)cc(C(F)(F)F)c2)n1,102.2
O=C1NC(=O)/C(=C\c2ccccc2)S1,74.1*
Cc1ccnc(SCC(=O)Nc2cccc(C(F)(F)F)c2)n1,93.9
O=c1ccc2cc(O[C@H]3O[C@H](CO)[C@@H](O)[C@H](O)[C@H]3O)c(O)cc2o1,100.5
Cc1ccc2cc(NC(=O)C3CC(=O)N(Cc4ccc(F)cc4)C3)ccc2n1 (configuration not stated),110.5
CC[C@H](C)[C@H](N)C(=O)N[C@@H](CC(N)=O)C(=O)N[C@@H](CC(C)C)C(=O)N[C@@H](CCCCN)C(=O)N[C@@H](C)C(=O)N[C@@H](CC(C)C)C(=O)N[C@@H](C)C(=O)N[C@@H](C)C(=O)N[C@@H](CC(C)C)C(=O)N[C@@H](C)C(=O)N[C@@H](CCCN)C(=O)N[C@@H](C)C(=O)N[C@@H](CC(C)C)C(=O)N[C@@H](CC(C)C)C(N)=O,45.2*
O=C(Cn1ncc2ccccc21)Nc1cc(-c2cccc(Cl)c2)no1,90.3
Cc1cc(OCc2nc(-c3ccc(OCC(N)=O)cc3)no2)cc(C)c1Cl,100.1
O=C(Oc1ccc(Cl)c2cccnc12)c1ccco1,101.3
Cc1ccc(NC(=O)C(C)Nc2ccccc2C)cc1 (configuration not stated),88.0
CN(C)c1ccc(/C=C2/S/C(=N/O)NC2=O)cc1,99.7
COc1ccc2sc(N(CCN(C)C)C(C)=O)nc2c1,99.2
Cc1ccc(Sc2cnc3ccccc3n2)cc1,118.7
CCOC(=O)CNc1ccc(C(=O)O)cc1,99.9
Cc1ccc(/C=C2/Sc3ccccc3NC2=O)cc1,99.0
CCS(=O)(=O)N1CCN=C1SCc1ccc(Cl)cc1Cl,20.8*
CCCC[C@@H](C=O)NC(=O)[C@H](CC(C)C)NC(=O)[C@H](CC(C)C)NC(C)=O,98.7
O=C(COC(=O)c1ccc(O)cc1)NCc1ccccc1,108.4
Cc1nnsc1C(=O)N1CCN(C2c3ccccc3-c3ccccc32)CC1,111.2
Cc1sc(NC(=O)C2CC2)c(C(N)=O)c1C,98.7
Cc1ccc(C)n1-c1cccc(N)c1,99.9
CCN(C(=O)Cn1c(=O)n(Cc2ccc3c(c2)OCO3)c(=O)c2ccccc21)c1cccc(C)c1,99.7
SMILES,Vaccinia pol inh
CCN(CC)CCNc1nc(C)cc(C)n1,101.8
CN1CCN(c2nc(-c3ccccc3)c3ccccc3n2)CC1,100.7
Cc1cc2c(n1-c1ccc(C(=O)N3CCC4(CC3)OCCO4)cc1)CCC(C)C2 (configuration not stated),108.4
O=C(COc1ccc(-c2ccccc2)cc1)Nc1ncccn1,101.1
c1ccc(-c2nnc(-c3ccccc3)o2)cc1,99.1
CCOC(=O)c1[nH]ncc1Sc1ccc(Cl)cc1,101.4
O=C(Cn1cc(/C=N/n2cnnc2)c2ccccc21)Nc1ccc2c(c1)OCO2,99.9
Cc1ccc(C(=O)OCC(=O)N(C)c2ccccc2)c(O)c1,99.9
Cc1ccc2oc(=O)c3cc(C(=O)N4CCCCC4)sc3c2c1,99.9
Cc1ccccc1N1C(=O)C(Oc2ccc(Cl)cc2)C1CNCCc1ccccc1 (configuration not stated),99.2
Cc1ccc(C(=O)CC(c2cccs2)S(=O)(=O)c2ccccc2)cc1 (configuration not stated),101.6
Cc1ccc2c(c1)c1cccc3c1n2CCN3CCC(N)=O,63.3*
O=C(/C=C/c1ccc(Cl)cc1Cl)Nc1cccc2cnccc12,99.3
O=C1CC(Sc2ccc3ccccc3c2)C2COC1O2 (configuration not stated),36.1*
CCC(=O)Nc1nc2c(C)c(C)ccc2s1,100.4
CC(C)C(=O)OCC1CCCN2CCCCC12 (configuration not stated),100.3
CC(C)C1Nc2ccc(C(=O)O)cc2C2C=CCC21 (configuration not stated),77.9*
CC(=O)N[C@@H](CC(C)C)C(=O)N[C@@H](CC(C)C)C(=O)N[C@H](C=O)CCCN=C(N)N,99.9
CCS(=O)(=O)N1CCN=C1SCc1ccc(C)cc1,101.1
O/N=C/C(=N/O)c1ccccc1,98.0
FC(F)(F)Oc1ccc(-c2nnc(-c3cccnc3)o2)cc1,100.1
Oc1c(Br)cc(Br)cc1C=Nc1ccccc1F,80.8*
Cc1cc(OC(=O)c2ccco2)nc(SCc2c(Cl)cccc2Cl)n1,49.9*
N=C1c2ccccc2CN1c1ccc2c(c1)OCCO2,103.7
O=C1CCC=CN1c1cn[nH]c1-c1ccc(Cl)cc1,102.3
SMILES,Vaccinia pol inh
O=C(COc1ccc(Br)cc1)OCC(=O)N1CCCCC1,100.3
Nc1cc(=O)n(Cc2ccccc2)c(=O)n1-c1ccccc1,96.0
Cc1ccccc1C1CC(=O)c2c(ccc3ccccc23)N1 (configuration not stated),99.1
O=C(CSc1cccc[n+]1[O-])Nc1ccc(F)c(F)c1,101.4
CC(C)c1ccc2c(c1)CCC1C(C)(CNC(=O)/C=C/C(=O)O)CCCC21C (configuration not stated),81.3*
O=C1CCC(=O)N1Nc1nc2ccccc2c2nc(-c3ccccc3)nn12,97.5
Fc1cccc(NC(=S)NCc2ccc3c(c2)OCO3)c1,98.1
Cn1c(SCc2ccccc2)nc2c([nH]c3ccccc32)c1=O,97.2
CCN(CC)CCCNc1nc2cc(OC)c(OC)cc2c2nc(-c3ccccc3)nn12,33.7*
COc1ccc(-c2ccnc(SCc3ccc(Cl)cc3Cl)n2)cc1,110.8
O=C(O)c1ccccc1C(=O)N1CCN(C2c3ccccc3-c3ccccc32)CC1,73.6*
Cc1cc(Cl)ccc1NS(=O)(=O)c1ccc2c(c1)[C@H]1C=CC[C@H]1[C@@H](c1ccccc1)N2,100.7
Cc1ccc(Sc2cn[nH]c2C)cc1,72.9*
CN1CCc2c(-c3cccs3)nc(OCc3ccccc3Br)c(C#N)c2C1,45.9*
NC(=O)c1ccc(-c2nnc(-c3ccccc3)o2)cc1,93.7
CN(C)C1CCCCC1NS(=O)(=O)c1ccccc1 (configuration not stated),103.0
O=C(c1ccc(CN2C(=O)CCn3nccc32)cc1)N1CCOCC1,95.2
Cc1c(Sc2ccc(Cl)cc2)cnn1C(=O)Nc1cccc(C(F)(F)F)c1,71.4*
